Laboratory results: PubChem BioAssay (EPA / NIEHS)
Active and inactive are the calls of the source. The calls were made as follows: active = hit-call score of the fitted dose curve at least 0.9, where 1 is the maximum; inactive = score below 0.9.

Each compound was assayed against Myc proto-oncogene protein (Homo sapiens) (UniProt P01106) (assay: ATG_Myc_CIS: Attagene CIS-FACTORIAL HepG2 Assay for human Myelocytomatosis (Myc) Proto-Oncogene Transcription Factor (AID 2282990)). Conditions: HepG2, Attagene cis-reporter transcription factor activity; actives raise or lower the signal.
Sequence of Myc proto-oncogene protein (Homo sapiens) (P01106 whole entry, looked up): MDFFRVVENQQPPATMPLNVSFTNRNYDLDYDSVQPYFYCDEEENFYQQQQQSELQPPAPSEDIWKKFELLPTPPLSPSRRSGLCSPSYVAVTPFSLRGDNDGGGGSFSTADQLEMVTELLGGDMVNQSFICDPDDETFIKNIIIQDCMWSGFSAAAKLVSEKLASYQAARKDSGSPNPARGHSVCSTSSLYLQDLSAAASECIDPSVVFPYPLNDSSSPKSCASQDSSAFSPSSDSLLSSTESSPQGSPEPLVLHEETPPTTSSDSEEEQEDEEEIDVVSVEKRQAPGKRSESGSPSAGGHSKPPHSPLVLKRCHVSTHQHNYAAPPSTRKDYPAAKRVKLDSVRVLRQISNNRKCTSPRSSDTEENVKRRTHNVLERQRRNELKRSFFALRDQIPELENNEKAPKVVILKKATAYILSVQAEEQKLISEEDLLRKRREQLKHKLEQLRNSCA
Protocol: ATG_CIS is a cell-based, multiplexed-readout assay that uses HepG2, a human liver cell line, with measurements taken at 24 hours after chemical dosing in a 24-well plate.ATG_Myc_CIS is one of 52 assay component(s) measured or calculated from the ATG_CIS assay. It is designed to make measurements of mRNA induction, a form of inducible reporter, as detected with fluorescence intensity signals by Reverse transcription polymerase chain reaction (RT-PCR) and Capillary electrophoresis technology.Data from the assay component ATG_Myc_CIS was analyzed into 1 assay endpoint. This assay endpoint, ATG_Myc_CIS, was analyzed with bidirectional fitting relative to DMSO as the negative control and baseline of activity. Using a type of inducible reporter, measures of mRNA for gain or loss-of-signal activity can be used to understand the reporter gene at the transcription factor-level as they relate to the gene MYC. Furthermore, this assay endpoint can be referred to as a primary readout, because this assay has produced multiple assay endpoints where this one serves a reporter gene function. To generalize the intended target to other relatable targets, this assay endpoint is annotated to the dna binding intended target family, where the subfamily is basic helix-loop-helix leucine zipper.
Human liver HepG2 cells are transiently transfected with multiple reporter transcription units (MRTUs) in 6-well plates using FuGene 6 reagent (Roche; 3 ml FuGene/1 mg DNA). The MRTU constructs are regulated by a cis-regulating element (promoter). […] A major difference between the CIS and TRANS system is that in CIS activities of endogenous TFs are measured, whereas the TRANS assay evaluates changes in activities of exogenous, chimeric NR-Gal4 proteins. […] At the end of 24 hour incubation, total RNA was isolated using TriZol reagent (Invitrogen). The isolated RNA is then reverse-transcribed using oligo(dT) primer and Mo-MLV reverse transcriptase (Invitrogen) with DNAse I (Ambion) treatment for 30 min. The one-tenth of the produced cDNA was amplified by PCR using Taq DNA polymerase (Invitrogen) and two reporter sequence-specific primers. The PCR products were fluorescently labeled by primer extension with 6-arboxyfluorescein (6-FAM) 5'-labeled reporter sequence-specific primer (2 min at 95 C, 20 s at 68 C and 10 min at 72 C) and these products were digested with 5U of HpaI (New England Biolabs) for 2h at 37 C. The fragments were purified using Qiaquick PCR columns (Qiagen), analyzed on an ABI 3130xL genetic analyzer (Applied Biosystems) with peak positions identified by using a set of X-rhodamine (ROX)-labeled MapMarker1000 molecular weight standards (BioVentures). The raw capillary electrophoresis data was processed using Attagraph software (Attagene).

| Compound | outcome | AC50 |
| --- | --- | --- |
| CCC(C)(C)c1ccc(O)c(C(C)(C)CC)c1 | inactive |  |
| ClCc1cccnc1 | inactive |  |
| O=Cc1cccc(Oc2ccccc2)c1 | inactive |  |
| O=C1C(Cl)=C(Cl)C(=O)c2ccccc21 | inactive |  |
| C=C(C)C#N | inactive |  |
| O=C/C=C/c1ccccc1 | inactive |  |
| CC(C)OC(=O)Nc1ccccc1 | inactive |  |
| CC(C)c1ccc(CO)cc1 | inactive |  |
| CCCCC(CC)CO[N+](=O)[O-] (stereo not given) | inactive |  |
| NC(=S)Nc1ccccc1 | inactive |  |
| CC(C)C1CCC(Cc2ccc(Cl)cc2)C1(O)Cn1cncn1 (stereo not given) | inactive |  |
| CN(C)P(=O)(N(C)C)N(C)C | inactive |  |
| CC(=O)c1cc(C(C)(C)C)cc2c1CCC2(C)C |  | 146 µM (active) |
| O=C(NCO)NCO | inactive |  |
| ClC1=C(Cl)[C@]2(Cl)[C@H]3[C@H]([C@H]4C=C[C@H]3C4)[C@@]1(Cl)C2(Cl)Cl | inactive |  |
| COC(=O)c1sccc1S(=O)(=O)NC(=O)Nc1nc(C)nc(OC)n1 | inactive |  |
| CCC[CH2][Sn]([Cl])([Cl])[Cl] | inactive |  |
| CC(=O)[O][Hg][c]1ccccc1 | inactive |  |
| Oc1c(I)cc(I)cc1I | inactive |  |
| CCC(C)c1cccc(C(C)CC)c1O (stereo not given) | inactive |  |

| Compound | outcome | AC50 |
| --- | --- | --- |
| C=C(C)C(=O)[O][Sn]([CH2]CCC)([CH2]CCC)[CH2]CCC | inactive |  |
| COc1cc(-c2ccc(N)c(OC)c2)ccc1N | inactive |  |
| CCOP(=S)(OCC)SCSP(=S)(OCC)OCC | inactive |  |
| CCC[CH2][Sn]([CH2]CCC)([CH2]CCC)[O]C(=O)c1ccccc1 | inactive |  |
| CC1CN1P(=O)(N1CC1C)N1CC1C (stereo not given) | inactive |  |
| COS(=O)(=O)c1ccc(C)cc1 | inactive |  |
| Nc1ccc(N=Nc2ccc(-c3ccc(N=Nc4c(S(=O)(=O)O)cc5cc(S(=O)(=O)O)c(N=Nc6ccccc6)c(O)c5c4N)cc3)cc2)c(N)c1 | inactive |  |
| O=CC=O | inactive |  |
| NNC(=S)NN | inactive |  |
| C1CCC(NC2CCCCC2)CC1 | inactive |  |
| CN(C)N=O | inactive |  |
| CC(C)(C)c1cc(O)ccc1O | inactive |  |
| O=C1CCCN1 | inactive |  |
| CCC1(c2ccc(N)cc2)CCC(=O)NC1=O (stereo not given) | inactive |  |
| CCC(=O)C(CC(C)N(C)C)(c1ccccc1)c1ccccc1 (stereo not given) | inactive |  |
| Cc1ccc(N)cc1Cl | inactive |  |
| O=C(c1ccccc1)C(Cl)Cl | inactive |  |
| Nc1ccc(Cl)cc1C(=O)c1ccccc1 | inactive |  |
| O=P(O)(O)CN(CP(=O)(O)O)CP(=O)(O)O | inactive |  |
| OCc1ccco1 | inactive |  |
